These results are taken from PubChem BioAssay (NCATS).

For test [1], the target named is Tyrosyl-DNA phosphodiesterase 1 (Homo sapiens) (UniProt Q9NUW8). The test can be described thus: Confirmation Assay for Inhibitors of Tyrosyl-DNA Phosphodiesterase (TDP1) (AID 489007). Further: nearly all actives have a fitted effect of over 40% in size. The note with it: recombinant human TDP1 enzymatic activity, dose-response. In outline: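 Compounds are preincubated 15 min at room temperature with 1 nM recombinant human Tdp1. The reaction starts on adding 15 nM FITC-phosphotyrosine DNA substrate, runs 5 min, and is detected by AlphaScreen beads after 10 min.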
Sequence of Tyrosyl-DNA phosphodiesterase 1 (Homo sapiens) (Q9NUW8 whole entry, looked up): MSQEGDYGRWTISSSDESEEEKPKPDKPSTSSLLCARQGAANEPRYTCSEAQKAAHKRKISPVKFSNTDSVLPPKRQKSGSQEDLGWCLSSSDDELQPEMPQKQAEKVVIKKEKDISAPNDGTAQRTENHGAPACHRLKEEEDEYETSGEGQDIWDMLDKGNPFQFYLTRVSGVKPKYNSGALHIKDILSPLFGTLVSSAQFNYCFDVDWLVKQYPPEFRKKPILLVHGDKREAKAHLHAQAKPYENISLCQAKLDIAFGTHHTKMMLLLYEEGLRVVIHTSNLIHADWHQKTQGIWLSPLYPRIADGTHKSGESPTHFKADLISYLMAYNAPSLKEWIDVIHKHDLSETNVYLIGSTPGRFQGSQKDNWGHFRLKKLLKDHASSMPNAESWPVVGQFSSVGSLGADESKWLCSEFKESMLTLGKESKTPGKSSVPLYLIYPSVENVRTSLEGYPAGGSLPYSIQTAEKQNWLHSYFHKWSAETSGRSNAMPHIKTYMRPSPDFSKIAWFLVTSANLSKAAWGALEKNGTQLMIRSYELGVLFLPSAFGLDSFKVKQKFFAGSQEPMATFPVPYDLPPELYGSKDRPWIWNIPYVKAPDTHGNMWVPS

In test [2] the target is Dual specificity protein kinase CLK4 (Homo sapiens) (UniProt Q9HAZ1). The test can be described thus: qHTS Assay for Inhibitors of CDC-like Kinase 4 (Kinase-Glo Assay) (AID 1770). Further: nearly all actives have a fitted effect of over 65% in size. The conditions noted are these: recombinant Clk4, Kinase-Glo ATP depletion luminescence; series mostly up to 66.7 µM. In a few lines: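 Recombinant human Clk4 (25 nM) phosphorylated RS repeat peptide (100 uM) with 1 uM ATP in Tris pH 7.5/MgCl2/EGTA/DTT/Triton buffer for 4.5 h at room temperature. Residual ATP was quantified by Kinase-Glo luciferase luminescence.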
Sequence of Dual specificity protein kinase CLK4 (Homo sapiens) (Q9HAZ1 whole entry, looked up): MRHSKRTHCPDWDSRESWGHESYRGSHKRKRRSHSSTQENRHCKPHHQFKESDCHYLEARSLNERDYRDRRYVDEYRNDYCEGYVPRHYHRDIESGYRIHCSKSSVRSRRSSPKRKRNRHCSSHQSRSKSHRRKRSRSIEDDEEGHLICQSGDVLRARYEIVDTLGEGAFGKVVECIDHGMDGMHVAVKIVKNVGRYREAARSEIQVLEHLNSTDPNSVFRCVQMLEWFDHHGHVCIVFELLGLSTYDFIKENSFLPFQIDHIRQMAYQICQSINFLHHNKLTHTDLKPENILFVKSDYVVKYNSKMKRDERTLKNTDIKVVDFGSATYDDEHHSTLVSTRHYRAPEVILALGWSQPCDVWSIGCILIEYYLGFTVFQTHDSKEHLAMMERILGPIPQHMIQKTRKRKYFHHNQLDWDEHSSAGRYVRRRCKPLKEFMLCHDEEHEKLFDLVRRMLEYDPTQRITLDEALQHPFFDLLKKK
For orientation: Quantitative high-throughput screening tests each substance at several concentrations.

Test [3] shares this target. The test can be described thus: qHTS Assay for Inhibitors of CDC-like Kinase 4 (ADP-Glo Assay) (AID 1771). Further: nearly all actives have a fitted effect of over 70% in size. The note with it: recombinant CLK4, ADP-Glo luminescence; series mostly up to 80 µM. In outline: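 Compounds are pin-transferred onto substrate mix (100 uM RS peptide, 1 uM ATP), then 25 nM Clk4 is added. After 1 hr at room temperature, ADP-Glo reagent runs 45 min, detection reagent 30 min, then luminescence is read.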

Test [4] has the same target. The test can be described thus: qHTS Assay for Inhibitors of CDC-like Kinase 4 (ADP-FP Assay) (AID 1795). Further: nearly all actives have a fitted effect of over 60% in size. The note with it: Transcreener ADP fluorescence polarization; series mostly up to 50 µM. In outline:
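Recombinant human Clk4 (6.25 nM) phosphorylated RS repeat peptide (100 uM) with 1 uM ATP in Tris pH 7.5/MgCl2/EGTA/DTT/Triton buffer for one hour. ADP was quantified by Transcreener competitive fluorescence polarization against an ADP calibration curve.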

Records with an inconclusive call do not appear. Active and inactive are the calls of the source. The call rests on the fitted dose curve; in most records, active means well fitted inhibition curve with a large enough effect; inconclusive means small, poorly fitted or top-dose-only effect; inactive means flat fitted curve, though single readings scatter.
Potency means the concentration at half of the fitted maximal effect.

Consider `Cc1ccccc1-c1cncnc1N(C)Cc1ccco1`, for which the Potency in test [1] was 3.16 µM (active).

For the compound `COc1ccc(-n2c(=O)cnc3cnc(N(C)C)nc32)cc1`, the figures for the Potency in test [2], in test [3] and in test [4] were 11.2 µM (active), 12.6 µM (active) and 11.2 µM (active), respectively.

In the case of `COc1ccc(CNc2ncncc2-c2cccnc2)c(OC)c1`, the Potency result in test [4] is “inactive”.
